Out of some 53,000 sequences screened, about 3,700 (7%) were called active. Only a selection was taken, and actives are over-represented in it overall. A number with no mark means an inactive call.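 How the source made its calls: active means gene knockdowns whose robust z-score for IL-1 alpha signal is at least 2 or at most -2, so actives lie on both sides; inactive means the rest.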
Assay: Components of the Cytosolic LPS Sensing Pathway: Gene Identification via Genome-wide siRNA Screen;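 further: robust z of the log signal after scaling to non-targeting control siRNA wells of the plate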
Conditions: RAW264.7 macrophages, IL-1a HTRF, actives lie on both sides, screened at 100 nM (by protocol), cells primed 5 h with Pam3CSK4 first
Method in brief: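 Cells (RAW264.7, 1×10^4 per well) were transfected with siRNA at 100 nM and cultured 48h at 37 degrees C. Pam3CSK4 was added for 5 hours; LipidA transfection followed for 24 hour. IL-1a was then measured by HTRF.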

Q: For GGAUUGCAUUAGGAAAGAATT against Fancl, which z-score is on record?
A: 0.0536

Q: Which z-score does the source give for GGACCUUAAGAGAUAUCAATT against Acsm4 here?
A: 2.9 (active)

Q: With CCACUAAGUCCCAUGCUAGTT against Glycam1 as the sequence, how does the z-score read?
A: 0.188

Q: For GGCUAUGGCUUUUGUAUGUTT against Arpin, which z-score is on record?
A: -0.0747

Q: With GCUGUUUGACUACAUAAUCTT against Melk as the sequence, how does the z-score read?
A: 0.275

Q: Which z-score does the source give for GGUUUAUGGGACAGUUUUUTT against Plk2 here?
A: 5.58 (active)

Q: Which z-score does the source give for GGAAAUGAUACAUUUGUGATT against Mre11a here?
A: -0.256

Q: For GGAACACCAUCAUCAGUCATT against Ephb2, which z-score is on record?
A: -0.448

Q: Which z-score does the source give for GGGAGAUGUUGUCAGGGUCTT against Rnasel here?
A: -0.476

Q: For GGAUUUCCUUUUAAGACUUTT against Rab3il1, which z-score is on record?
A: -0.71

Q: Which z-score does the source give for CCAUCCUCCUACUCGUUAGTT against Vmn1r233 here?
A: 2.03 (active)

Q: With CGAAAUUGUGAUGAUGAACTT against Mast1 as the sequence, how does the z-score read?
A: -0.799

Q: Which z-score does the source give for GCAAAAGACCAUCUGAGUGTT against Adig here?
A: 0.375

Q: With GCGGCUACUCAUAUAAGUCTT against Trappc8 as the sequence, how does the z-score read?
A: -0.5

Q: With GAGAGAGACAAUCCUGAAGTT against Klra22 as the sequence, how does the z-score read?
A: -0.0539

Q: Which z-score does the source give for GCCAUGGCAUAAAAACUGGTT against P2rx6 here?
A: -0.329

Q: For GCAGUAUAAGAAUUUCAUGTT against Thada, which z-score is on record?
A: -0.325

Q: For GGAACUUUUGGCCAGCAAGTT against Opa1, which z-score is on record?
A: 1.59

Q: Which z-score does the source give for GGAAGAAUCUGUUACUUUUTT against Rad1 here?
A: -0.693

Q: Which z-score does the source give for CCACUUCUACAUACUUAAUTT against Plau here?
A: 0.62

Q: With GCGGGAUUGGUCAUUCCACTT against Mrpl45 as the sequence, how does the z-score read?
A: 2.97 (active)

Q: Which z-score does the source give for GGCCUGUUUUUGCAUUUUATT against 9030612E09Rik here?
A: -0.0316

Q: With GCAGUCAAUUCCCUUUUACTT against Ankmy1 as the sequence, how does the z-score read?
A: -0.876

Q: Which z-score does the source give for GGAGGGUACUCACAGGAAATT against Olfr411 here?
A: -2.05 (active)

Q: For GACGAUUCUCUGUUGGUGUTT against Hcrt, which z-score is on record?
A: 0.577

Q: For GGCUGAAGCUCGACUGAAGTT against Abcf3, which z-score is on record?
A: 2.35 (active)

Q: For GGUAUCAGGUACCAACGACTT against Cpne6, which z-score is on record?
A: 0.768

Q: Which z-score does the source give for GGUACGAAGAAGACAAAAATT against Tnfsf9 here?
A: -0.0411

Q: Which z-score does the source give for GGACAAUUCCAUGCUUCCCTT against Il24 here?
A: -0.00641

Q: For GGAUAUAACCAUCCUCUGUTT against Zscan29, which z-score is on record?
A: 0.578

Q: Which z-score does the source give for GGUUAAAAGAGGUGAUUAGTT against Mtfp1 here?
A: 1.9

Q: Which z-score does the source give for GGAAGUGCUGAAGGUGUACTT against Spire2 here?
A: 2.38 (active)

Q: With GUGCCUUUGUGGUCUUCCUTT against Tmem179 as the sequence, how does the z-score read?
A: -1.16

Q: Which z-score does the source give for GGUACUCUGUGGAUAUCCCTT against Rpl27 here?
A: -0.224

Q: With GGAUAGCUCAUGAUGCUGUTT against Usp13 as the sequence, how does the z-score read?
A: -0.885

Q: With GGAAAAUCUGGAGUUCUUCTT against Npas1 as the sequence, how does the z-score read?
A: 1.3

Q: Which z-score does the source give for CCCUGACUUGUCCUUACAATT against Trem3 here?
A: -0.831

Q: With GCUUAGCUGUUAUGUUUUUTT against Atp6ap1 as the sequence, how does the z-score read?
A: 1.81

Q: Which z-score does the source give for GUUUAUGGCCUCCUGUUGCTT against Gpbar1 here?
A: -0.773

Q: For GGUCCUAAAGCCUUUUCUATT against Mrpl10, which z-score is on record?
A: 0.199

Q: For GGAAUACCAUGUUACAAUUTT against Reln, which z-score is on record?
A: 0.816

Q: With GGAUCCUUCGAAUCCUGAATT against Cst11 as the sequence, how does the z-score read?
A: -0.372

Q: For GGAAAAACUGAGAAAACUUTT against Lyrm1, which z-score is on record?
A: -2.41 (active)

Q: With GGCUCUUUCAACGUAAAUUTT against Fan1 as the sequence, how does the z-score read?
A: -2.72 (active)

Q: For GGUUAUAGCAUCCUUAACUTT against Tmem208, which z-score is on record?
A: 1.06

Q: With GGUUACGAAAAGCUGCCUUTT against Ints14 as the sequence, how does the z-score read?
A: -0.125

Q: With GGAUUAUGGUCUCAUUGUCTT against Exd2 as the sequence, how does the z-score read?
A: 0.0549

Q: With AAUGGCAUAGGUCCUAUUATT against Tcaim as the sequence, how does the z-score read?
A: -0.011

Q: Which z-score does the source give for GGAUGUGACAUGAAUCCUGTT against Ankle1 here?
A: -0.49

Q: Which z-score does the source give for CCAUGGAAUCUCCUAUACCTT against C4bp here?
A: -0.679

Q: With GGCCAUAUUUGUGACUGUGTT against Hao1 as the sequence, how does the z-score read?
A: -1.58

Q: With GGAAGCUGGCAAGUUUAUGTT against Cfap161 as the sequence, how does the z-score read?
A: -0.159

Q: Which z-score does the source give for GCAUCAUUGUCAAUCAUAUTT against Olfr578 here?
A: -2.25 (active)

Q: Which z-score does the source give for CCUACAGUGACCUUUCCCGTT against Apcs here?
A: -1.22

Q: With CGAAGGUCUGUUCGAGAACTT against Morn4 as the sequence, how does the z-score read?
A: 0.668

Q: For GCUCGAUAUUUUGAAGUCCTT against Cntd1, which z-score is on record?
A: 0.693

Q: With CCUAAAUUUGAGGUAACCUTT against Zbtb21 as the sequence, how does the z-score read?
A: 0.571

Q: With GGAGAAGAUGUCAUCCAGATT against Zfp467 as the sequence, how does the z-score read?
A: -0.37

Q: With GGUGCAGUUCAGCAACAAGTT against Mat2b as the sequence, how does the z-score read?
A: -1.65

Q: With GGAGAAAGAGACGGACAACTT against Fgfr1 as the sequence, how does the z-score read?
A: 2.8 (active)

Q: For CGAGGAUGAGUUCAGUGAGTT against Pdcl3, which z-score is on record?
A: -1.19

Q: Which z-score does the source give for GGUCACACCCAUAAACUAATT against B630019K06Rik here?
A: -0.167

Q: Which z-score does the source give for GGAAUUAAACCAUUUCAGUTT against Zbtb44 here?
A: 1.28

Q: For GCCAAAUGAGUCAGAUACUTT against Ak3, which z-score is on record?
A: -0.402

Q: With GUACUUGAAACGAACUGGATT against B4galnt4 as the sequence, how does the z-score read?
A: -1.68

Q: For GUUCCACUACUUCUGCUCCTT against Olfr583, which z-score is on record?
A: 0.41

Q: With CCACUUCAGUAUUUGGCUUTT against Tas2r137 as the sequence, how does the z-score read?
A: -0.404

Q: Which z-score does the source give for GGACCUCAACAUCCAGAGATT against Sema6b here?
A: -0.217
